# Bioassay records from PubChem.
# The list is not random: actives were taken first. Their share in the collection is about 9.3%.
# NPC1 promoter act: NPC1 promoter activation | Huh7 NPC1 promoter luciferase reporter, 24 h | Potency, µM (top dose mostly 9.22 µM), for the others: at the top dose activation, most hits filed as activators | hit rate 2.4% among 320,000 | AID 485313; also: % of control where 0% means no effect; nearly all actives have a fitted effect of over 60% in size
#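 Luminescence from an NPC1 promoter-driven luciferase reporter in stably transfected Huh7 cells was measured after 24 h compound treatment at 37 °C, followed by 10 min ambient incubation with luciferase detection reagent.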
# ELG1 genotoxic: inducers of genotoxicity in HEK293T ELG1-luciferase cells. HEK293T ELG1-luciferase reporter, luminescence, 16 h. Potency, µM (highest dose often 46 µM), without a hit: at the top dose activity change, positive = activation, usual class: activators. hit rate 1.3% among 330,000. AID 504466; also: % of control where 0% means no effect; nearly all actives have a fitted effect of over 60% in size
#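 Genotoxicity was scored as increased ELG1-luciferase reporter signal, measured by ONE-Glo luminescence (30 min, room temperature). Compound or vehicle exposure of the HEK293T reporter cells lasted 16 hr at 37°C.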
# Rab9 promoter act: Rab9 promoter activation. hit rate 2.8% among 320,000. Potency, µM (highest dose often 9.22 µM), without a hit: at the top dose activation, negative = inhibition, hits mostly activators. Huh7 Rab9 promoter-luciferase reporter, luminescence, 24 h; also: % of control where 0% means no effect; nearly all actives have a fitted effect of over 60% in size
#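 Huh7 reporter line, Rab9 promoter upstream of luciferase. Compound exposure 24 h at 37 °C in reduced-serum medium with 10% FBS. Read-out: luminescence.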
# ELG1 DNA repair: blocks ELG1-dependent DNA repair in HEK293T cells; HEK293T ELG1-luciferase reporter, luminescence, 16 h; DNA damage induced by 5-fluorouridine; Potency, µM (titrated, usually from 46.1 µM), for inactives: at the top dose activity change, negative = inhibition, actives largely listed as inhibitors; hit rate 2.3% among 330,000; also: % is scaled to controls: 0 for no effect and ±100 for the full control effect; nearly all actives have a fitted effect of over 55% in size
#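 Luminescence from the luciferase reporter, measured 30 min after ONE-Glo reagent at room temperature, was the read-out. Beforehand, 2,000 cells per well were exposed for 16 hr at 37 °C to 5-fluorouridine together with compound or vehicle.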
# FLuc modulator: firefly luciferase modulation, counter-screen for miR-21 project; P08659; purified FLuc, Km substrates, luminescence inhibition; Potency, µM (top dose mostly 57.5 µM), without a hit: at the top dose activity change, negative = inhibition, most hits filed as inhibitors; hit rate 6.9% among 360,000;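 also: plate controls were vehicle for no effect and reference inhibitor for full effect; nearly all actives have a fitted effect of over 55% in size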
# Target sequence (P08659 whole entry, looked up): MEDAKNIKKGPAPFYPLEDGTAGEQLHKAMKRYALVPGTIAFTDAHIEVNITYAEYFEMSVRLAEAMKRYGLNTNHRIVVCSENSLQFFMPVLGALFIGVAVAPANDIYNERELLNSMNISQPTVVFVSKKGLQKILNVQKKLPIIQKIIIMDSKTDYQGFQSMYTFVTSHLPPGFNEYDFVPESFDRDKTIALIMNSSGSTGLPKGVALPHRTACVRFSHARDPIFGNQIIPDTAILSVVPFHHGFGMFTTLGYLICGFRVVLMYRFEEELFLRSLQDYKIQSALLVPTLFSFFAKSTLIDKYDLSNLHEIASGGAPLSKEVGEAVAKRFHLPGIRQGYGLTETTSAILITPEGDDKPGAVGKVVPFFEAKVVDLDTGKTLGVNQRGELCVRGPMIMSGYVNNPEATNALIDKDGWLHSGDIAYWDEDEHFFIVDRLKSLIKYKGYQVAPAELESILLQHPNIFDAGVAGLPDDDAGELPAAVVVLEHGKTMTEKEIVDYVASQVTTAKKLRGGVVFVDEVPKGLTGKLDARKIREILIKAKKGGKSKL
#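 Purified P. pyralis luciferase, 10 nM final, with Km-level 10 uM D-luciferin and 10 uM ATP in 50 mM Tris acetate pH 7.5, 10 mM Mg acetate, 0.01% Tween-20, 0.05% BSA; 6-point qHTS titration about 60 µM downward; luminescence read.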
# SMN2 splice enh: increases expression of the SMN2 splice variant | HEK293 SMN2-luciferase splicing reporter, luminescence, 30-36 h | Potency, µM (top dose mostly 46.1 µM), inactives show at the highest dose activity change, positive = activation, actives largely listed as activators | hit rate 2.8% among 210,000; also: % of control where 0% means no effect; nearly all actives have a fitted effect of over 55% in size
#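 qHTS luciferase splicing reporter: luminescence rises when SMN2 exon 7 is included in transfected HEK293 cells. Compound exposure lasted 30-36 h at 37C, with 4.5 mM final sodium butyrate as control, followed by a ONE-Glo read.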
# * marks the source's active call; other numbers are inactive results; u = inconclusive; x = no result given; [ ] = remark or other dose. Calls follow the shape of the dose curve; as a rule, active = well fitted curve in the direction sought with a large enough effect; inconclusive = small, poorly fitted or top-dose-only effect, or another doubt; inactive = no such curve, though single readings can be large; an effect the other way counts as inactive or inconclusive. Potency is read from the fitted curve at half-maximal effect.
SMILES,NPC1 promoter act,ELG1 genotoxic,Rab9 promoter act,ELG1 DNA repair,FLuc modulator,SMN2 splice enh
COc1ccc(-c2c(C(F)(F)F)[nH]n3c(=O)cc(-c4ccccc4)nc23)cc1,-2.1%,-8.4%,1.5%,u,19µM*,x
CCCCOc1ccc(C(=O)Nn2cnnc2)cc1,-1.5%,-0.7%,-0.7%,u,-16.0%,-1.1%
CCOc1cc(NS(=O)(=O)CC)c(OCC)cc1NC(=O)c1ccco1,12.7%,-7.3%,7.5%,16.4µM*,-10.6%,-10.4%
CN1CCN(C2=Nc3cc(F)ccc3Cc3ccccc32)CC1,-4.9%,x,-3.1%,x,-0.7%,-18.6%
O=C(Nc1ncccn1)c1ccc(C(F)(F)F)cc1,0.0%,2.6%,-5.5%,u,19µM*,-1.1%
Cc1ccc(NC(=O)O/N=C/c2ccc(F)cc2)cc1,u,u,u,u,15.1µM*,x
COc1ccc2[nH]c3c(N4CCN(Cc5ccc6c(c5)OCO6)CC4)ncnc3c2c1,-1.4%,-24.9%,2.4%,25.9µM*,-19.0%,x
COc1ccc(NC(=O)c2sc3nc(C)nc(N4CCOCC4)c3c2C)c(OC)c1,-3.1%,-9.3%,-0.8%,7.8%,-1.2%,-30.1%
CCc1ccc(S(=O)(=O)Nc2cccc(-c3ccc(N4CCOCC4)nn3)c2)cc1,x,x,x,x,8.49µM*,x
CC1=NN(c2ccccc2)C(=O)/C1=C\C=C\c1ccccc1,-4.0%,-14.7%,-1.0%,18.3µM*,16.9µM*,x
CCOc1cc(C=C(C(=O)OC)C(=O)OC)ccc1OCc1ccc([N+](=O)[O-])cc1,-3.0%,-11.0%,3.0%,20.6µM*,-0.9%,-63.2%
Cc1nn(-c2ccccc2)c(C)c1C(=O)OCC(=O)Nc1ccccc1F,3.98µM*,u,2.24µM*,u,4.78µM*,x
Cc1nnc(NC(=O)c2nc(S(=O)(=O)Cc3ccccc3C)ncc2Cl)s1,-57.1%,-20.9%,-63.2%,20.6µM*,-5.2%,x
O=C(C1CCN(S(=O)(=O)c2cccc3cccnc23)CC1)N1CCn2c1nc1ccccc12,-3.9%,-13.8%,-9.5%,23.1µM*,0.5%,-32.0%
CCOc1cnc(-c2c(-c3c(F)cccc3Cl)noc2C)o1,-4.6%,0.9%,-4.1%,-29.4%,3.8%,-67.9%
CCCCn1c(SCc2ccc(Cl)cc2)nc2c1c(=O)[nH]c(=O)n2C,1.0%,12.4%,-4.4%,u,2.9%,-20.6%
CCN(CC)CC(=O)c1c[nH]c2ccc(C)cc12,-3.8%,0.1%,-5.5%,-0.4%,0.7%,-7.2%
O=C(Nc1ccc(N2CCCC2)c(Cl)c1)c1ccc(Br)o1,3.55µM*,u,2.82µM*,u,5.36µM*,11.2µM*
COc1ccc(C(NC(N)=O)c2ccccc2)cc1 (stereo not given),2.5%,-0.1%,-1.1%,10.1%,-8.4%,-7.9%
O=C(N/N=C/c1ccc2c(c1)OCCO2)c1ccncc1,-2.1%,7.4%,-2.0%,16.5%,9.53µM*,x
O=C(O)c1cccc(S(=O)(=O)Nc2ccc3oc(=O)sc3c2)c1,-5.0%,-1.4%,0.0%,-8.9%,-0.5%,-11.9%
Nc1c(-c2n[nH]c(=S)n2-c2ccc(Cl)cc2Cl)cnn1-c1ccccc1,-2.3%,0.2%,-2.1%,31.7%,1.7%,x
COc1ccc(/C=C2\N=C(SC)N(c3ccccc3OC)C2=O)cc1,-6.2%,-14.3%,u,u,u,1.26µM*
COC(=O)CSc1cc(C(=O)c2nccn2C)c2ccccc2n1,-3.2%,1.5%,0.4%,-1.5%,7.7%,6.0%
CCOC(=O)c1cccc(Nc2nc(C)cc(C)n2)c1,u,12.8%,4.47µM*,u,u,u
SMILES,NPC1 promoter act,ELG1 genotoxic,Rab9 promoter act,ELG1 DNA repair,FLuc modulator,SMN2 splice enh
O=S(=O)(/N=C(\c1ccccc1F)N1CCCCC1)c1ccccc1,-3.2%,-1.1%,-2.0%,1.6%,-1.3%,17.8%
Cc1ccc(N2CCN(c3ccc(C)cc3)C2c2ccncc2)cc1,-8.7%,-2.0%,3.0%,u,2.0%,5.4%
Cc1[nH]n(-c2ccccc2)c(=O)c1/C=N/NC(=O)c1ccccc1F,-41.6%,u,-28.2%,2.31µM*,u,x
COc1cccc(Nc2nnc(SCC(=O)N3CCOCC3)s2)c1,11.9%,13.6%,15.0%,26.8%,19µM*,-7.7%
CN(C)Cc1c(C(=O)N/N=C/c2cccc(OCc3ccc(F)cc3)c2)nnn1-c1nonc1N,-7.9%,-11.5%,-0.6%,u,-3.1%,x
Cn1c(/N=C/c2c[nH]c3ccccc23)nc2ccccc21,0.4%,-2.4%,4.9%,-1.7%,0.135µM*,x
Cc1ccc(C)c2sc(N)nc12,0.2%,4.4%,0.5%,10.7%,-11.0%,x
Oc1cc2c(cc1O)[C@@H](c1ccccc1)CNCC2,-0.3%,-2.4%,-3.2%,11.3%,4.78µM*,-29.5%
CN(c1ccccc1)S(=O)(=O)c1cccc(NC(=O)Cn2cnc3ccccc3c2=O)c1,-0.5%,-2.1%,3.5%,u,3.9%,-27.8%
Cc1oc(-c2ccccc2Cl)nc1CS(=O)CC(=O)NCc1ccccc1Cl (stereo not given),-3.0%,-0.5%,-1.7%,4.3%,-2.1%,5.1%
O=C(CCCn1c(=S)[nH]c2cc3c(cc2c1=O)OCO3)N1CCN(c2ccccc2)CC1,-7.2%,-7.5%,-5.0%,-2.5%,0.8%,-23.0%
O=C(OC1CCCCC1)c1cc2ccccc2oc1=O,u,u,u,u,7.57µM*,x
COc1cccc(C(=O)Nc2ccc3c(C)cc(=O)oc3c2)c1,1.12µM*,2.31µM*,0.708µM*,u,1.9µM*,x
Cc1cccc2nc(CSc3ncccc3C(=O)O)cn12,-2.9%,4.5%,1.5%,1.1%,26.9µM*,3.2%
CCOC(=O)CNC(=O)C(Cc1ccccc1)NC(=O)OCc1ccccc1 (stereo not given),1.6%,-0.8%,0.7%,-3.1%,0.1%,13.8%
Cc1ncc(CSc2ccccc2N)c(CO)c1O,x,x,x,x,x,-4.7%[9.22 µM]
CCN(CC(=O)Nc1c(F)cccc1F)C(=O)c1cccc(S(=O)(=O)N(C)c2ccccc2)c1,0.0%,-8.6%,-2.6%,-2.8%,14.3%,x
CC(C)n1nnnc1SCC(=O)N1N=C(c2cccs2)CC1c1cccs1 (stereo not given),28.9%,15.8%,u,u,23.9µM*,x
COc1ccc(C(=O)c2sc3nc4c(c(C(F)(F)F)c3c2N)CN(C(C)=O)CC4)cc1OC,x,x,x,x,-1.9%,-12.0%
